These results are taken from PubChem BioAssay (NCATS).

Inconclusive results are not listed. Entries that show only a call come without a potency. Activity calls are given as the source filed them. Calls follow the shape of the dose curve; as a rule, active = well fitted inhibition curve with a large enough effect; inconclusive = small, poorly fitted or top-dose-only effect; inactive = flat fitted curve, though single readings scatter.

This assay can be described thus: qHTS for Inhibitors of Plasmodium falciparum (DD2) proliferation (AID 504314).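 Also: parasite DNA measured by SYBR Green fluorescence after red cell lysis.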 The note with it: P. falciparum Dd2 in erythrocytes, SYBR Green growth, 72 h; series mostly up to 1.12 µM. In a few lines:
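Infected RBCs, 0.3% parasitemia, 2.5% Hct; compound 72 h, 37C/5% CO2; lyse + SYBR Green I, RT overnight, dark; read ex485/em535; normalize to DMSO and artemisinin 0.29 uM.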
In general terms: Quantitative high-throughput screening tests each substance at several concentrations.
For `COC(=O)N[C@@H](c1cccc(C)c1)[C@]1(C(C)=O)CCCC1=O`, the Potency result is “inactive”. Next, `CCN1C(=O)N[C@@H](c2ccco2)C(C(C)=O)=C1C`: “inactive”; `CCOC(=O)CN1C(=O)N[C@@H](c2ccco2)C(C(=O)OC)=C1C`: “inactive”; `COCCN1C(=O)N(C)[C@@H](c2ccccc2)C(C(C)=O)=C1C`: “inactive”. As to `COC(=O)C1=C(C(=O)OC)[C@@H]2N(Cc3ccccc3)c3ccccc3[C@@]23C[C@@H](C(=O)OC)N(C(=O)C2CCC2)C3=N1`, the Potency entry was “inactive”. To `CC1(OC(=O)CCc2ccccc2)C(=O)C=C2C=C(c3ccc(C#N)cc3)N(C3CCCCC3)C=C2C1=O` (stereo unspecified) belongs “inactive”; to `COC/C=C/C1=CC2=CC(=O)C(C)(OC(=O)c3cnc4ccccc4n3)C(=O)C2=CN1c1ccc(CO)cc1` (stereo unspecified), “inactive”.

Consider `CCN1C(=O)N[C@@H](CCc2ccccc2)C(C(C)=O)=C1C`, for which the Potency result is “inactive”. To `CCOC(=O)C=CCCCC=CC(=O)c1ccccc1` belongs “inactive”; to `COC(=O)C1=C(C(=O)OC)[C@@H]2Nc3ccccc3[C@@]23C[C@@H](C(=O)OC)N(C(=O)NC2CCCC2)C3=N1`, “inactive”. As for `COC/C=C/C1=CC2=CC(=O)C(C)(OC(=O)c3cnc4ccccc4n3)C(=O)C2=CN1CCc1c[nH]c2ccccc12` (stereo unspecified), the Potency entry was “inactive”. To `COC(=O)CCCC1=CC2=C(c3ccccc3)C(=O)C(C)(OC(=O)C3CCCC3)C(=O)C2=CN1CCc1ccccn1` (stereo unspecified) belongs “inactive”.

For `CCCCC1=CC2=CC(=O)C(C)(OC(=O)CC)C(=O)C2=CN1C(CO)CO` (stereo unspecified), the Potency result was “inactive”.

Consider `CCN(CC)CCCN1C=C2C(=O)C(C)(OC(=O)CCC(=O)OC)C(=O)C=C2C=C1C1CC1` (stereo unspecified), for which the Potency entry was “inactive”.

Take `CCN1C(=O)N[C@@H](c2ccccc2)C(C(=O)OC)=C1C`: the Potency result was “inactive”. As for `COC(=O)C1=C(C(=O)OC)[C@@H]2N(Cc3ccccc3)c3ccccc3[C@@]23C[C@@H](C(=O)OC)N(C(C)=O)C3=N1`, the Potency entry was “inactive”. Next, `CCOC(=O)CN1C(=O)N[C@@H](c2ccco2)C(C(C)=O)=C1C`: “inactive”; `COC(=O)[C@@H]1[C@H](CCc2ccccc2)NC(=O)N(Cc2ccccc2)[C@@H]1C`: “inactive”; `COC(=O)C1=C(C(=O)OC)[C@@H]2N(C)c3ccc(OC)cc3[C@@]23C[C@@H](C(=O)OC)N(C(=O)C2CCC2)C3=N1`: “inactive”. To `COCC(=O)N1CCc2nc(-c3ccc(OC)cc3C)c3c(c2C1)CO[C@@H](c1ccccc1)C3` belongs “inactive”; to `COC(=O)C1=C(C(=O)OC)[C@@H]2N(C)c3ccccc3[C@@]23C[C@@H](C(=O)OC)N(C(=O)CC(C)C)C3=N1`, “inactive”. To `COC(=O)C1=C(C)N(Cc2ccccc2)C(=O)N[C@H]1c1ccco1` belongs “inactive”; to `COC(=O)CCC(=O)OC1(C)C(=O)C=C2C=C(C3CC3)N(Cc3ccccc3)C=C2C1=O` (stereo unspecified), “inactive”. In the case of `COC/C=C/C1=CC2=CC(=O)C(C)(OC(=O)c3cnc4ccccc4n3)C(=O)C2=CN1CCc1ccccn1` (stereo unspecified), the Potency entry is “inactive”.

For `COC(=O)C1=C(C)N(Cc2ccccc2)C(=O)NC1c1ccco1` (stereo unspecified), the Potency entry was “inactive”.

As to `CC(=O)[C@@H]1[C@@H](C)N(Cc2ccccc2)C(=O)N[C@H]1c1cccc(C(F)(F)F)c1`, the Potency result was “inactive”. Next, `COC(=O)C1=C(C(=O)OC)[C@@H]2Nc3ccccc3[C@@]23C[C@@H](C(=O)OC)N(S(=O)(=O)c2ccc(C)cc2)C3=N1`: “inactive”; `CC1(OC(=O)CCc2ccccc2)C(=O)C=C2C=C(c3ccc(C#N)cc3)N(CCN3CCOCC3)C=C2C1=O` (stereo unspecified): “inactive”; `CCOC(=O)CN1C(=O)N[C@@H](c2ccccc2)[C@H](C(=O)OC)[C@H]1C`: “inactive”.

Turning to `CCCCC1=CC2=C(c3ccco3)C(=O)C(C)(OC(=O)c3ccc(OC)cc3)C(=O)C2=CN1c1ccccc1` (stereo unspecified), the Potency entry is “inactive”. To `C=CC1=C2C=C(C3CC3)N(CCCN(CC)CC)C=C2C(=O)C(C)(OC(=O)c2ccco2)C1=O` (stereo unspecified) belongs “inactive”.

In the case of `CCOC(=O)CN1C(=O)N[C@@H](c2cccc(F)c2)C(C(=O)OC)=C1C`, the Potency entry was “inactive”.

In the case of `CCOC(=O)NN=C1C[C@@H](O)[C@@H](O)[C@@H]2[C@H]3C(=O)N([C@@H](C)c4ccccc4)C(=O)[C@@H]3CC[C@@H]12`, the Potency entry was “inactive”.

Consider `COC(=O)C1=C(C)N(Cc2ccccc2)C(=O)N[C@H]1CCc1ccccc1`, for which the Potency result was “inactive”. To `COC(=O)C1=C(C(=O)OC)[C@@H]2N(C)c3ccccc3[C@@]23C[C@@H](C(=O)OC)N(S(=O)(=O)c2ccc(C#N)cc2)C3=N1` belongs “inactive”; to `COC(=O)C1=C(C(=O)OC)[C@@H]2N(C)c3ccccc3[C@@]23C[C@@H](CO)N=C3N1`, “inactive”.
